# Test results published in PubChem BioAssay AID1850 (Southern Research Specialized Biocontainment Screening …, 2009).
# Hit rate of the full screen: of about 310,000 compounds, about 1,000 (0.32%) were called active. These entries were drawn from the full list. Entries with a potency or affinity are not part of this list. A number with no mark means an inactive call. No rule for the calls is given here.
# Assay: Inhibition of PhoP regulon, Salmonella typhi GFP reporter cells, confirmation, 4 h (AID 1850);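 also: 0% = induced wells with vehicle and 100% = uninduced wells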
# Settings: Salmonella Typhi PhoP-promoter GFP reporter, fluorescence, at 50 µM, active compounds read high
row,SMILES,inhibition
1,Cc1ccc(CSc2nnc(-c3cccc(S(=O)(=O)N4CCOCC4)c3)n2CC(C)C)cc1,10.2%
2,CCOC(=O)[C@@H]1CCNC[C@@H]1c1ccccc1,-2.58%
3,CCC(C)Sc1nnc(NC(=O)c2ccco2)s1 (configuration not stated),-2.84%
4,CC(C)(C)c1ccccc1N=Cc1ccc2ccccc2n1,-21.3%
5,Cc1onc(-c2ccc(Cl)cc2)c1-c1ccnn1S(=O)(=O)c1cccc(C(F)(F)F)c1,-8.24%
6,Cc1ccccc1NC(=S)N(Cc1cccnc1)Cc1ccccc1Cl,-8.27%
7,CCOC(=O)C1CCN(Cc2c(F)cccc2Cl)CC1,-1.3%
8,COc1ccc(C(=O)C2CCCN(C(=O)c3ccc(F)cc3)C2)cc1OC (configuration not stated),-6.1%
9,O=C(Nc1ccc(F)cc1)c1cccnc1,-6.59%
10,Cc1cccc(C2N=C(N)Nc3nc4ccccc4n32)c1 (configuration not stated),1.47%
11,CCOC(=O)C1=C(C)Nc2nc3ccccc3n2C1c1ccccc1 (configuration not stated),-6.62%
12,CCn1c2ccccc2c2cc(C3N=C(N)Nc4nc5ccccc5n43)ccc21 (configuration not stated),6.06%
13,Cc1ccc(C2N=C(N)Nc3nc4ccccc4n32)cc1 (configuration not stated),-13.9%
14,NC1=NC(c2ccccc2Cl)n2c(nc3ccccc32)N1 (configuration not stated),4.77%
15,NC1=NC(c2ccc(Cl)cc2)n2c(nc3ccccc32)N1 (configuration not stated),-5.56%
16,CCCCCOc1ccc(CSCCNC(=S)Nc2ccccc2)cc1,-18.1%
17,CC(C)CN(C(=O)COC(=O)CSc1ccccc1F)c1c(N)n(Cc2ccccc2)c(=O)[nH]c1=O,4.09%
18,COc1cc(C2/C(=C(\O)c3ccc4c(c3)CC(C)O4)C(=O)C(=O)N2CCN2CCOCC2)cc(OC)c1OC (configuration not stated),-7.62%
19,CC(C)(C)NC(=O)/C(=C/c1ccccc1F)NC(=O)c1ccc([N+](=O)[O-])cc1,7.24%
20,CC(C)NC(=O)NC(=O)CN1C(=O)NC2(CCc3ccccc3C2)C1=O (configuration not stated),-20.4%
21,C/C=C/C(=O)Nc1nnc(C2CCCCC2)s1,-12.4%

row,SMILES,inhibition
1,COC(=O)C1CCCCN1C(=O)c1ccc2oc(Cc3ccccc3)nc2c1 (configuration not stated),-3.48%
2,COc1ccccc1CC(=O)NNS(=O)(=O)c1cccc([N+](=O)[O-])c1,-15.1%
3,c1ccc(C[C@H]2CNCCN2CCC23CC4CC(CC(C4)C2)C3)cc1,15.7%
4,c1ccc(C[C@H]2CNCCN2CCCCC2CCCCC2)cc1,1.44%
5,Oc1ccc(C[C@@H]2CNCCN2CC2CCCCC2)cc1,-6.54%
6,Oc1ccc(C[C@H]2CNCCN2CC2CCCCC2)cc1,-0.4%
7,Oc1ccc(C[C@H]2CNCCN2CCC23CC4CC(CC(C4)C2)C3)cc1,-7.57%
8,CCCCN1CCNC[C@H]1Cc1ccc(O)cc1,0.57%
9,Nc1ccccc1SCC(O)Cn1ccc2ccccc21 (configuration not stated),0.67%
10,CN1CCN(CCC(=O)Nc2cccc(F)c2)CC1,-7.12%
11,CCOc1ccc(N(CC(=O)N2CCN(Cc3ccccc3)CC2)S(C)(=O)=O)cc1,1.84%
12,COc1ccc(N2CCN(C(=O)c3ccc(CSc4ccccc4)cc3)CC2)cc1,3.8%
13,CCC(=O)N1CCc2cc(S(=O)(=O)NCCC(=O)NCc3ccc(F)cc3)ccc21,5.61%
14,CN(C(=O)Cc1c(C(=O)O)n(C)c2ccccc12)c1ccc(Cl)cc1,-0.76%
15,CCOC(=O)C1CN(S(=O)(=O)c2ccccc2)C1,-1.91%
16,CC(C)CC(NS(=O)(=O)c1cccc(C(=O)O)c1)C(=O)O (configuration not stated),-4.1%
17,CSc1cccc(NC(=O)c2ccccc2N(C)S(C)(=O)=O)c1,3.99%
18,CCc1nnc(NC(=O)[C@@H](NC(=O)c2ccc(C(C)(C)C)cc2)C(C)C)s1,-2.72%
19,O=C(NNC(=S)NC(=O)c1cccnc1)c1ccc(F)cc1,15.9%
20,COc1cc(OC)cc(C(=O)NC(=S)NNC(=O)c2cnccn2)c1,-6.65%
21,O=C(NC(=S)NNC(=O)c1cnccn1)c1ccc(Cl)cc1,10.3%

row,SMILES,inhibition
1,COc1ccc(C(=O)NC(=S)NNC(=O)c2cnccn2)cc1OC,31.3%
2,COc1cc2oc(=O)cc(C)c2c(OC)c1OC,-3.26%
3,Cc1ccc(NC(=O)C2CCCN(S(=O)(=O)c3cccs3)C2)cc1 (configuration not stated),3.27%
4,COc1ccc(N2C(N)=NC(N)=NC2(C)C)cc1,2.39%
5,CCOc1ccc(N2C(N)=NC(N)=NC2(C)C)cc1,-0.23%
6,COC(=O)c1ccc(CNC(=O)COC(=O)Cc2ccsc2)cc1,8.65%
7,O=C(Nc1ccc(F)cc1)c1sc(Cl)nc1-c1ccccc1,-0.89%
8,O=C(/C=C/c1ccccc1O)c1ccco1,8.77%
9,O=C(/C=C/c1ccc(Br)cc1)c1ccco1,2.45%
10,COc1ccc(/C=C/C(=O)Oc2ccc(C)cc2)cc1,-5.85%
11,Cc1ccc(-c2cc(-c3ccc(C)cc3)[n+](C)o2)cc1,-2.37%
12,CCOc1cccc(CN(C)CC2CCCN(CCc3ccc(Cl)cc3)C2)c1O (configuration not stated),-8.67%
13,CN(Cc1ccccc1OCCO)CC1CCCN(CCc2ccc(Cl)cc2)C1 (configuration not stated),0.25%
14,O=C(Nc1c(C(=O)N2CCOCC2)cnn1-c1ccccc1)c1cccc(F)c1,-2.99%
15,Cc1ccc2nc(N(CCN3CCOCC3)C(=O)CCS(=O)(=O)c3ccccc3)sc2c1,0.17%
16,O=c1[nH]c(-c2ccccn2)nc2ccccc12,-0.6%
17,COc1cnc(-c2ccccn2)[nH]c1=O,-0.99%
18,O=C(NC1CCCC1)C(c1ccccn1)N(C(=O)c1csnn1)c1ccccc1Br (configuration not stated),5.15%
19,CCN(CC)CCNC(=O)CNC(=O)c1nn(-c2ccc(OC)c(OC)c2)c(=O)c2ccccc12,-2.16%
20,CC(=O)c1cc(C)ccc1OC(=O)c1ccncc1,-3.27%
